Out of some 150,000 compounds screened, about 540 (0.36%) showed an effect of 50% or more. Shown is part of a subset that was picked to be rich in strong results.

From ChEMBL document CHEMBL4888484, “Replenishing the malaria drug discovery pipeline: Screening and hit evaluation of the MMV Hit Generation Library 1 (HGL1) against asexual blood stage Plasmodium falciparum ,using a nano luciferase reporter read-out” (2022) come the findings set out here.

This assay relates to Plasmodium falciparum. In words: Primary screen in NF54 nanoGlo assay, in single point, at 2uM, 72h; a lower Z score goes with more inhibition. It is filed as functional, Erythrocyte. The note with it: timepoint 72 hour.
Turning to `CC(C)(C)[C@H]1CCc2c(sc(NC(=O)CN3CCCC3)c2C#N)C1`, the % Inhibition – broadly, the drop in the measured response relative to a control, in per cent – is 10% and the Z score worked out at -1.29.
In the same order, the values of `c1ccc(-c2cc([C@@H]3NCCc4[nH]cnc43)on2)cc1` are -4% and 0.56.
In the case of `CCNC(=O)O[C@@H]1CC[C@]2(C)C(CC[C@@H](O)[C@H]2CC(=O)NCc2cccs2)[C@]1(C)CO` (stereo partly specified), the “% Inhibition” value was -4% and the Z score is reported as 0.6.
Taken in the same sequence, the figures for `Cc1ccc(C(=O)Nc2cc3c4c(c2)C2CCCC2CN4CC2CCCC32)cc1` (stereo unspecified) were 57% and -4.94.
In the same order, the values of `Cc1ccc(CN2CCC3(CC2)c2nc[nH]c2CCN3C(=O)C2CCC2)cc1C` are -14% and 1.47.
As to `Cn1nnc(CNC[C@H](O)c2ccc(Cl)c(Cl)c2)n1`, the “% Inhibition” value is 5% and the Z score came out at -1.08.
In the same order, the values of `Cc1cccc(NC(=O)[C@H]2CCN(c3cn[nH]c(=O)c3)C2)c1` are 52% and -0.4.
Taken in the same sequence, the figures for `CCn1c(CCc2cccc(NC(=O)Nc3ccccc3)c2)nc2ccccc21` were 1% and -0.11.
In the same order, the values of `C[C@@H](C1CC1)N(CC(=O)Nc1ccc(F)cc1F)C1CC1` are -12% and 1.76.
On to `CC(C)(C)c1cc(CN2CCC3(CC2)[C@H](O)C[C@@H]3O)n[nH]1`, for which the “% Inhibition” value is -1% and the Z score was 0.15.
Taken in the same sequence, the figures for `CN(CC(F)(F)F)C(=O)CN1C(=O)c2ccccc2C(C)(C)C1=O` were 2% and -0.16.
In the same order, the values of `CNCCc1c(-c2ccccc2)[nH]n(-c2ccccc2)c1=O` are 82% and -6.33.
Taken in the same sequence, the figures for `Cn1nc(NC(=O)c2ccccc2)c2c1CCN(C(=O)C1CCC1)C2` were -10% and 0.86.
For the compound `CN(C)c1ccc(NC(=O)C2(N(Cc3ccccc3)C(=O)Cn3nnc4ccccc43)CCCCC2)cc1`, the “% Inhibition” value was determined as 51% and the Z score was 0.77.
Consider `Cc1csc(NC(=O)c2cc(-c3ccccc3)on2)n1`, for which the “% Inhibition” value was found to be -6% and the Z score is given as 1.01.
In the same order, the values of `CCn1cc(C(=O)O)c(=O)c2cc(F)c(N3CCN(S(=O)(=O)c4ccccc4)CC3)cc21` are 34% and 0.66.
On to `CC1(CO)CCCC1NCC(C)(O)C(F)(F)F` (stereo unspecified), for which the “% Inhibition” value is recorded as 33% and the Z score was -3.73.
Turning to `Oc1ccc2cc(CN3CCC[C@H](CN4CCCC4)C3)ccc2c1`, the “% Inhibition” value is given as 97% and the Z score is given as -3.
In the same order, the values of `COc1ccc(-c2cn3c(n2)CCC3)cc1` are -5% and 0.43.
For `COc1c2c(cc3c1[C@H](CC(=O)Cc1ccccc1)[N+](C)(C)CC3)OCO2`, the “% Inhibition” value is -1% and the Z score came to 0.08.
Take `Cc1ccc(-c2ccc(C(=O)Nc3cccnc3)o2)cc1Cl`: the “% Inhibition” value was -2% and the Z score is on record as 0.25.
As to `COc1ccc2[nH]c3c(c2c1)CCN(C(=O)c1cc(Cl)cc(Cl)c1)[C@@H]3c1ccccc1OC`, the “% Inhibition” value was found to be -11% and the Z score is recorded as 1.21.
In the same order, the values of `COc1cc(-c2ccc(C(=O)N3CCC[C@H](O)C3)cc2)nc(OC)n1` are 2% and -0.43.
In the case of `CC1CC(C(=O)Nc2[nH]c(=O)ncc2F)CC(C)(C)C1` (stereo unspecified), the “% Inhibition” value is on record as 92% and the Z score is recorded as -13.24.
For the compound `COC(C)[C@H](C)NCC(C)c1ccccc1` (stereo partly specified), the “% Inhibition” value is reported as 73% and the Z score was 1.55.
Taken in the same sequence, the figures for `c1ccc([C@@H]2CN(C3CC3)CC3(CCN(Cc4ccccn4)CC3)C2)cc1` were -10% and 1.74.
Regarding `CC(=O)Nc1c(-c2ccc(F)cc2)c(C)nn1-c1ccc(C(=O)Nc2cccc(F)c2)cc1`, the “% Inhibition” value is given as -5% and the Z score is recorded as 0.93.
For `Cc1ncsc1CCNC(=O)[C@H]1CCN(c2ccc(C(F)(F)F)cn2)C1`, the “% Inhibition” value is listed as -4% and the Z score is given as 0.7.
Regarding `Cc1ccc(-c2cc(C(=O)N(Cc3cccs3)[C@H]3CCS(=O)(=O)C3)no2)cc1F`, the “% Inhibition” value came to -11% and the Z score was 2.15.
In the same order, the values of `Cc1csc(CNC(=O)NCc2nnc3n2CCOCC3)c1` are -2% and 0.17.
In the same order, the values of `Cn1ccnc1[C@@H]1CCCN1Cc1nccn1Cc1ccccc1` are 50% and -4.75.
Taken in the same sequence, the figures for `NC(=O)c1ccc(C(=O)OC2CCCCCC2)cn1` were 3% and -0.42.
Consider `Cc1c(CN(C)C(=O)c2ccc(-c3ccc4c(c3)OCC4)cc2)cnn1C`, for which the “% Inhibition” value is given as -20% and the Z score is 2.12.
In the same order, the values of `CCOc1ccc([C@@]2(O)CN3C=CC=CC3=[N+]2c2ccccc2)cc1` are -39% and 4.59.
In the same order, the values of `Cc1cc(=O)[nH]c(-n2nc(C3CC3)cc2NC(=O)c2ccc(C(C)(C)C)cc2)n1` are 57% and -4.8.
As to `C=CCOC1CCN(C(=O)CCN2CCOC2=O)CC1`, the “% Inhibition” value is listed as -4% and the Z score is given as 0.57.
As to `Cc1cc(C)c(S(=O)(=O)N2CC[C@H](n3cccn3)C2)s1`, the “% Inhibition” value is recorded as -1% and the Z score was 0.1.
In the same order, the values of `COc1ccc(-c2nc3ccc(Cc4ccc5nc(-c6ccc(OC)cc6)c(-c6ccc(OC)cc6)nc5c4)cc3nc2-c2ccc(OC)cc2)cc1` are 11% and -2.21.
In the same order, the values of `Cc1csc(S(=O)(=O)N2CC[C@H](n3cccn3)C2)c1` are 82% and 1.47.
Taken in the same sequence, the figures for `Cn1cncc1CCN1CCC[C@H](NC(=O)OC(C)(C)C)C1` were -12% and 1.84.
Take `COc1ccc(-c2cc3n(n2)C[C@@](C)(C(=O)NCc2ccccc2)N(Cc2ccc4c(c2)OCO4)C3=O)cc1`: the “% Inhibition” value stood at 52% and the Z score is -8.23.
Taken in the same sequence, the figures for `COc1ccc(S(=O)(=O)N2CCC(n3cnnc3C)CC2)cc1Cl` were -11% and 1.63.
In the same order, the values of `Cc1ccccc1C(=O)N1[C@H](C(=O)NC2CC2)COC12CCN(C(=O)c1ccc(F)cc1)CC2` are -2% and 0.23.
Taken in the same sequence, the figures for `CN(C(=O)C(C)(C)Nc1ncc(C(F)(F)F)cc1Cl)c1ccc(Cl)cc1` were 59% and -7.64.
As for `CCn1ccc(C(=O)N2CCc3cc4ccc3[C@@H]2c2cccc(c2)OCCCNC(=O)c2cc(ccc2O)O4)cc1=O`, the “% Inhibition” value is on record as 7% and the Z score was found to be -1.26.
With `COc1ccc(Br)cc1NC(=O)N(C)CCCn1ccnc1`, the “% Inhibition” value was 8% and the Z score amounted to -0.86.
For the compound `Cc1n[nH]c(C(=O)N2CCCCCC2)c1Br`, the “% Inhibition” value is recorded as 3% and the Z score worked out at -0.33.
On to `Cc1n[nH]c(=O)c2c1cnn2-c1ccccc1`, for which the “% Inhibition” value is reported as 21% and the Z score is -2.61.
For the compound `COCCCNC(=O)c1cc(Br)ccc1Br`, the “% Inhibition” value is -3% and the Z score worked out at 0.44.
On to `COc1ccc2c(O)cc(-c3ccccc3)nc2c1`, for which the “% Inhibition” value was 37% and the Z score was -0.12.
In the same order, the values of `CC1CC(NCCc2cc(F)cc3c2OCOC3)CN1C1CC1` (stereo unspecified) are -5% and 0.45.
In the same order, the values of `C#CCn1cnc(-c2ccccc2)c1NC(=O)CCc1ccc(C(C)C)cc1` are -7% and 0.8.
Taken in the same sequence, the figures for `Oc1ccccc1CNc1cccc2cccnc12` were 96% and -8.95.
